The source made the active and inactive calls. How the source made its calls: active means hit-call score of the fitted dose curve at least 0.9, where 1 is the maximum; inactive means score below 0.9.
Tests used:
[1] = CCTE_Shafer_MEA_acute_burst_duration_mean: CCTE's Neural Acute Assay for Mean Burst Duration, Shafer Lab (AID 2284014);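 further: hits are decreases in mean burst duration relative to DMSO controls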
Summary of the method: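 Acute exposure of mature rat cortical networks (DIV 13 or 15) grown on microelectrode arrays to 0.03-40 uM compound. Mean burst duration compared with the 40-min pre-dose baseline over a 40-min post-dose recording at 37 C.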

[2] = CCTE_Shafer_MEA_acute_per_burst_spike_number_mean: CCTE's Neural Acute Assay for Average Number of Spikes Per Burst, Shafer Lab (AID 2284015);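 further: hits are decreases in mean spikes per burst versus baseline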
Summary of the method: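 Read-out: percent change in mean spikes per burst, each well's post-exposure 40-min recording versus its own 40-min baseline. Rat cortical cultures, DIV 13 or 15, compounds 0.03-40 uM; DMSO is negative control, loss-of-signal fitting.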

[3] = CCTE_Shafer_MEA_acute_interburst_interval_mean: CCTE's Neural Acute Assay for Mean Interburst Interval, Shafer Lab (AID 2284016);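 further: percent change of mean interburst interval versus each well's own pre-dose baseline; curves fitted for decrease in interburst interval relative to DMSO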
Summary of the method: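 Rat cortical cultures, DIV 13/15; 20 min equilibration, 40 min baseline, compound 0.03-40 uM, 40 min re-recording, 37 C. Spikes detected at 8x rms noise (300-5000 Hz band-pass). Endpoint: % change in interburst interval, fitted in loss direction vs DMSO.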

[4] = CCTE_Shafer_MEA_acute_burst_percentage_mean: CCTE's Neural Acute Assay for Percentage of Spikes in a Burst, Shafer Lab (AID 2284017);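 on AC50: curve fitted for loss of signal so potency reflects decreased burst percentage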
Summary of the method: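 Rat cortical cultures, DIV 13/15, 37 C. Spikes detected at 8x rms noise (300-5000 Hz band-pass). Burst spikes/total spikes averaged across electrodes per well; % change post- vs pre-treatment (40 min each), loss-of-signal fit vs DMSO.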

[5] = CCTE_Shafer_MEA_acute_burst_percentage_std: CCTE's Neural Acute Assay for Standard Deviation of Burst Percentage, Shafer Lab (AID 2284018);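 further: fitted in the negative direction so actives lower burst percentage SD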
Summary of the method: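 Primary rat cortical neurons on 16-electrode MEA wells were recorded 40 min at baseline (DIV 13 or 15), then 40 min after compound (0.03-40 uM), at 37 C. Well value is SD across electrodes of spikes-in-bursts/total spikes; endpoint is percent change, DMSO-referenced.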

[6] = CCTE_Shafer_MEA_acute_per_network_burst_spike_number_std: CCTE's Neural Acute Assay for Standard Deviation of Number of Spikes in a Network Burst, Shafer Lab (AID 2284020);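 further: fitted for decrease in spike-number SD versus DMSO so actives lower it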
Summary of the method: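 Acute MEA exposure, rat cortical neurons, 0.03-40 uM. Per-well % change versus own baseline; DMSO as negative control.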

[7] = CCTE_Shafer_MEA_acute_per_network_burst_electrodes_number_mean: CCTE's Neural Acute Assay for Mean Number of Electrodes in a Network Burst, Shafer Lab (AID 2284021);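 further: curves fitted for decreases only so hits reduce electrodes per burst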
Summary of the method: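 Rat primary cortical neurons on 16-electrode MEA wells were recorded 40 min at baseline on DIV 13 or 15, then 40 min after compound (0.03-40 uM), at 37 C. Value is percent change per well, fitted in loss direction versus DMSO.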

[8] = CCTE_Shafer_MEA_acute_network_burst_percentage: CCTE's Neural Acute Assay for Percentage of Network Bursts, Shafer Lab (AID 2284022);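 further: curves fitted for loss so actives lower network burst percentage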
Summary of the method: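 Primary rat cortical neurons on 16-electrode MEA wells, treated on DIV 13 or 15 with compound (0.03-40 uM); 40-min baseline and 40-min post-exposure recordings at 37 C. Value is percent change in spikes within network bursts versus baseline, DMSO negative control.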

[9] = CCTE_Shafer_MEA_acute_cross_correlation_area: CCTE's Neural Acute Assay for Area of Cross Correlation, Shafer Lab (AID 2284024);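 further: area under pooled inter-electrode spike cross-correlation near zero lag as percent change from own baseline; curves fitted for loss of cross-correlation area so actives lower synchrony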
Summary of the method: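 Primary rat cortical neurons on 48-well MEA plates (16 electrodes/well) were recorded 40 min at baseline on DIV 13 or 15, then 40 min with compound (0.03-40 uM) at 37 C; cross-correlation area expressed as percent change from baseline.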

[10] = CCTE_Shafer_MEA_acute_cross_correlation_HWHM: CCTE's Neural Acute Assay for Cross Correlation at Half Width at Half Maximum, Shafer Lab (AID 2284026);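 further: percent change per well from pre-dose baseline in spike cross-correlogram half width; hits are a decrease in cross-correlogram half width relative to DMSO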;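 on outcome: spontaneous network firing of rat primary cortical neurons on multiwell microelectrode arrays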
Summary of the method: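 Primary rat cortical neurons on 16-electrode MEA wells; 40-min baseline on DIV 13 or 15, then 40-min recording with compound (0.03-40 uM) at 37 C. HWHM of spike cross-correlogram expressed as percent change from baseline per well, DMSO reference.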

Compound	outcome [1]	outcome [2]	outcome [3]	outcome [4]	outcome [5]	outcome [6]	outcome [7]	outcome [8]	outcome [9]	outcome [10]	AC50 [6]	AC50 [4]	AC50 [8]	AC50 [9]	AC50 [2]	AC50 [10]	AC50 [5]
CC[Si](OC(C)=O)(OC(C)=O)OC(C)=O	inactive	inactive	inactive	inactive	inactive	inactive	inactive	inactive	inactive	inactive							
COc1cc(C=O)ccc1OC(=O)C(C)C	inactive	inactive	inactive	inactive	inactive		inactive	inactive	inactive	inactive	3760 nM (active)						
CC(=O)[C@H]1CC[C@H]2[C@@H]3CC=C4C[C@@H](O)CC[C@]4(C)[C@H]3CC[C@]12C	inactive	inactive	inactive		inactive	inactive	inactive			inactive		2980 nM (active)	26.7 nM (active)	3 nM (active)			
C[C@H]1C[C@@H]2[C@H]([C@@H](O)C[C@@]3(C)[C@H]2CC[C@]3(O)C(=O)CO)[C@@]2(C)C=CC(=O)C=C12	inactive	inactive	inactive	inactive	inactive	inactive	inactive	inactive		inactive				4.5 nM (active)			
OC[C@H]1O[C@H](O[C@]2(CCl)O[C@H](CCl)[C@@H](O)[C@@H]2O)[C@H](O)[C@@H](O)[C@H]1Cl	inactive	inactive	inactive	inactive	inactive	inactive	inactive	inactive	inactive	inactive							
CCC(=O)OCc1ccccc1	inactive	inactive	inactive	inactive	inactive	inactive	inactive	inactive		inactive				9.43 nM (active)			
CC(C)(COC(=O)c1ccccc1)COC(=O)c1ccccc1	inactive	inactive	inactive	inactive	inactive	inactive	inactive	inactive	inactive	inactive							
Nc1cc([N+](=O)[O-])ccc1O	inactive		inactive		inactive		inactive		inactive		226 nM (active)	23700 nM (active)	15000 nM (active)		25100 nM (active)	24400 nM (active)	
CN(C)C(=N)N=C(N)N	inactive	inactive	inactive	inactive	inactive	inactive	inactive	inactive	inactive	inactive							
CC(=O)OCCC(C)CC(C)(C)C (stereo not given)	inactive	inactive	inactive	inactive	inactive	inactive	inactive	inactive	inactive	inactive							
C=C[Si](OCC)(OCC)OCC	inactive	inactive	inactive	inactive	inactive	inactive	inactive	inactive	inactive	inactive							
C=CCOC(=O)CCC1CCCCC1	inactive	inactive	inactive	inactive	inactive	inactive	inactive	inactive	inactive	inactive							
CCCCCCCCC=O	inactive	inactive	inactive	inactive	inactive	inactive	inactive	inactive	inactive	inactive							
NCCNCCN	inactive	inactive	inactive	inactive	inactive	inactive	inactive	inactive	inactive	inactive							
Cc1cc(C2(c3cc(C)c(O)cc3C)OS(=O)(=O)c3ccccc32)c(C)cc1O	inactive	inactive	inactive	inactive	inactive	inactive	inactive	inactive	inactive	inactive							
OC1OC[C@@H](O)[C@H](O)[C@H]1O (stereo not given in full)	inactive	inactive	inactive	inactive		inactive	inactive	inactive	inactive	inactive							1210 nM (active)

Source: PubChem BioAssay (EPA / NIEHS)
